Source: PubChem BioAssay
Measured potencies and affinities stand elsewhere. Inconclusive results are not listed. Activity calls are given as the source filed them. Unless noted, the rule behind the calls is not given here.

Tests used:
[1] = RMG-1 ovarian cancer cell viability loss – cherry-pick, dose response (AID 687029;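 active = signal drop whose fitted half-maximal concentration is at most twice the top valid dose, in every test run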;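 note: cells exposed to compound for 96 hours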)
[2] = IOSE-T80 viability loss, PAX8-independent line – cell-based, cherry-pick, selectivity assay for PAX8 inhibitor project, dose response (AID 687032;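 active = fitted half-maximal concentration for viability loss no higher than twice the top valid dose, in every repeat run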;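 note: cells exposed to compound for 96 h before reading; 0% = neutral control wells and -100% = 2 µM mitoxantrone kill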)
[3] = CMV-driven luciferase expression suppression in HEK293 – cell-based, luminescence, dry powder, counter-screen for Pax8 inhibitor project, dose response (AID 743020;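 active = signal-lowering compounds whose fitted half-maximal concentration is at or below twice the top tested dose in every run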;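 note: HEK293 cells stably expressing the CMV luciferase reporter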)
[4] = general cell-killing toxicity readout – plate reader, dry powder samples, cytotoxicity control for PAX8 inhibitor project, dose response (AID 743021)
[5] = IGROV1 cell killing – plate reader, dry powder samples, PAX8 inhibitor project, dose response (AID 743043);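 note: more negative means fewer viable cells or more cytotoxicity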
[6] = OVCAR-3 cell viability loss – plate reader, dry powder samples, PAX8 inhibitor project, dose response (AID 743044)
[7] = toxicity toward immortalized ovarian surface epithelium – cell-based, plate reader, dry powder samples, cytotoxicity control for PAX8 inhibitor project, dose response (AID 743045);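 note: 0% = neutral control median and -100% = positive control median; more negative values mean more cell killing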
[8] = A2780 cell killing – plate reader, dry powder samples, cytotoxicity control, dose response (AID 743046);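 note: 0% = neutral control wells and -100% = cytotoxic reference compound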
[9] = OVCAR8 cell viability loss – plate reader, dry powder samples, PAX8 project, dose response (AID 743197)
[10] = max activity: at 35 µM, active compounds read low unless noted

Measured: max activity

C[C@@H]1CCCCO[C@@H](CN(C)Cc2ccccc2)[C@@H](C)CN([C@@H](C)CO)C(=O)c2cc(NS(=O)(=O)c3ccc(Cl)cc3)ccc2O1
inactive: [1] | [2] | [3] | [4] | [5] | [6]; [10] 29.1% [at 0.26 µM, active compounds read low] | [7]

CN1C(=O)c2cc(NC(=O)c3cccc(Cl)c3)ccc2OC[C@@H]2O[C@H](CC(=O)NC3CCCCC3)CC[C@@H]21
inactive: [1] | [2] | [3] | [4] | [5] | [6]; [10] -25.7% | [7]

COC(=O)C12OCC34C(CC5C(C)=C(O)C(=O)CC5(C)C3C(O)C1O)OC(=O)C(OC(=O)C=C(C)C)C24 (centres undefined)
inactive: [1] | [2] | [3] | [4]

Cc1ccc(C)c(N2CCN(C(=O)CCCCCn3c(=S)[nH]c4ccc(N5CCOCC5)cc4c3=O)CC2)c1
inactive: [1] | [2] | [3] | [4]

C[C@@H]1CN([C@H](C)CO)C(=O)c2cc(NC(=O)Nc3ccc(F)cc3)ccc2O[C@@H](C)CCCCO[C@H]1CN(C)S(=O)(=O)c1ccc(Cl)cc1
inactive: [1] | [2] | [3] | [4] | [5] | [6]; [10] -22.1% [at 16 µM, active compounds read low] | [7]

C[C@@H]1CN([C@@H](C)CO)C(=O)c2c(c3ccccc3n2C)-c2ccccc2CO[C@H]1CN(C)S(=O)(=O)c1cccc(F)c1
inactive: [1] | [2] | [3] | [4] | [5] | [6]; [10] -19.9% [at 16 µM, active compounds read low] | [7] | [8]

O=C(C[C@@H]1C[C@@H]2c3cc(NS(=O)(=O)c4ccc(F)cc4)ccc3O[C@@H]2[C@@H](CO)O1)NCc1ccc(-c2ccccc2)cc1
inactive: [1] | [2] | [3] | [4] | [5] | [6]; [10] -23.3% [at 16 µM, active compounds read low] | [7]

COc1ccccc1C#Cc1ccc([C@@H]2[C@@H](C#N)N(C(=O)C3CCCCC3)[C@H]2CO)cc1
inactive: [1] | [2] | [3] | [4] | [5] | [6]; [10] 26.7% [at 30 µM, active compounds read low] | [6]; [10] | [7] | [8] | [9]

CCCCNC(=O)C(Sc1ccccc1)c1ccccc1 (centres undefined)
inactive: [1] | [2] | [3] | [4]

CCCN(CCC)Cc1c(C(=O)N/N=C/C(C)=C\c2ccco2)nnn1-c1nonc1N
inactive: [1] | [2] | [3] | [4]

C[C@H](CO)N1C[C@H](C)[C@H](CN(C)S(=O)(=O)c2ccccc2)OCCCC[C@H](C)Oc2ccc(NS(=O)(=O)c3ccc(Cl)cc3)cc2C1=O
inactive: [1] | [2] | [3] | [4] | [5] | [6]; [10] -18.9% | [7]

C[C@@H]1CCCCO[C@H](CN(C)Cc2ccc(C(F)(F)F)cc2)[C@@H](C)CN([C@@H](C)CO)C(=O)c2cc(NS(=O)(=O)c3ccc(Cl)cc3)ccc2O1
inactive: [1] | [2] | [3] | [4] | [5] | [6]; [10] -151% | [7]

CS(=O)(=O)N1C[C@@H]2N[C@H](C1)[C@@H]2c1ccc(-c2ccccc2)cc1
inactive: [1] | [2] | [3] | [4] | [5] | [6]; [10] 15.8% [at 1 µM, active compounds read low] | [7] | [8]

C[C@@H]1CN([C@@H](C)CO)C(=O)c2cc(NS(=O)(=O)c3ccc(F)cc3)ccc2O[C@@H]1CN(C)Cc1ccc(C(F)(F)F)cc1
inactive: [1] | [2] | [3] | [4] | [5] | [6]; [10] -27.7% | [7] | [8]

C[C@H](CO)N1C[C@H](C)[C@@H](CN(C)Cc2ccc(Cl)c(Cl)c2)OCCCC[C@H](C)Oc2ccc(NS(=O)(=O)c3ccc(F)cc3)cc2C1=O
inactive: [1] | [2] | [3] | [4] | [5] | [6]; [10] -28.3% | [7]

COc1ccc(NC(=O)Nc2ccc3c(c2)C(=O)N([C@H](C)CO)C[C@@H](C)[C@@H](CN(C)C(=O)Cc2ccccc2)OCCCC[C@H](C)O3)cc1
inactive: [1] | [2] | [3] | [4] | [5] | [6]; [10] -34.5% | [7]

C[C@@H]1CCCCO[C@@H](CN(C)Cc2ccncc2)[C@H](C)CN([C@H](C)CO)C(=O)c2cc(NC(=O)Nc3ccc(C(F)(F)F)cc3)ccc2O1
inactive: [1] | [2] | [3] | [4] | [5] | [6]; [10] 17.2% [at 4.2 µM, active compounds read low] | [7] | [8]

C[C@@H]1CCCCO[C@H](CN(C)Cc2ccc3c(c2)OCO3)[C@@H](C)CN([C@@H](C)CO)C(=O)c2cc(NS(=O)(=O)c3ccc(Cl)cc3)ccc2O1
inactive: [1] | [2] | [3] | [4] | [5] | [6]; [10] -40.7% [at 16 µM, active compounds read low] | [7] | [8]

COc1ccc2c(c1)C(C)=CC(C)(C)N2S(=O)(=O)c1ccc(Br)cc1
inactive: [1] | [2] | [3] | [4] | [5]

C[C@H]1CN([C@@H](C)CO)C(=O)Cc2cc(NC(=O)Nc3ccc4c(c3)OCO4)ccc2O[C@@H]1CN(C)CC1CCCCC1
inactive: [1] | [2] | [3] | [4] | [5] | [6]; [10] -10.1% | [7]

COc1cccc(S(=O)(=O)N(C)C[C@H]2OCc3ccccc3-c3c(n(C)c4ccccc34)C(=O)N([C@H](C)CO)C[C@H]2C)c1
inactive: [1] | [2] | [3] | [4] | [5] | [6]; [10] 28.2% [at 2.1 µM, active compounds read low] | [7]

C[C@@H]1CN([C@H](C)CO)C(=O)c2c(c3ccccc3n2C)-c2ccccc2CO[C@H]1CN(C)C(=O)Nc1cccc(C(F)(F)F)c1
inactive: [1] | [2] | [3] | [4] | [5] | [6]; [10] -25.5% [at 16 µM, active compounds read low] | [7] | [8]

Cc1ccccc1-c1ccc2c(c1)O[C@H](CN(C)C(=O)Nc1ccc(C(F)(F)F)cc1)[C@H](C)CN([C@H](C)CO)S2(=O)=O
inactive: [1] | [2] | [3] | [4] | [5] | [6]; [10] -27.3% | [7]

O=C(Nc1ccc(C(F)(F)F)cc1)N1C[C@@H]2N[C@H](C1)C2c1ccc(-c2cccc(F)c2)cc1 (some centres undefined)
inactive: [1] | [2] | [3] | [4] | [5] | [6]; NIH:OVCAR-3 ovarian cancer cell viability, at 8 µM, active compounds read low -9.78% | [6]; NIH:OVCAR-3 ovarian cancer cell viability, at 35 µM, active compounds read low -0.968% | [7] | [8] | [9]

COc1ccc(CN2[C@H](CO)[C@H]3c4ccccc4NC[C@H]32)cc1
inactive: [1] | [2] | [3] | [4] | [5] | [6]; [10] 26.6% [at 0.5 µM, active compounds read low] | [7] | [8]

C[C@@H]1CN([C@@H](C)CO)C(=O)c2cc(NC(=O)Nc3ccc(C(F)(F)F)cc3)ccc2O[C@@H](C)CCCCO[C@H]1CN(C)C(=O)c1ccccc1
inactive: [1] | [2] | [3] | [4] | [5] | [6]; [10] 12.6% [at 0.26 µM, active compounds read low] | [7]

C[C@@H]1CCCCO[C@@H](CN(C)Cc2ccc(Cl)c(Cl)c2)[C@H](C)CN([C@H](C)CO)C(=O)c2cc(NC(=O)Nc3ccc(F)cc3)ccc2O1
inactive: [1] | [2] | [3] | [4] | [5] | [6]; [10] -37% | [7] | [8]

C[C@H](CO)N1C[C@H](C)[C@@H](CN(C)Cc2ccc(Cl)c(Cl)c2)OCCCC[C@H](C)Oc2ccc(NS(=O)(=O)c3ccc(Cl)cc3)cc2C1=O
inactive: [1] | [2] | [3] | [4] | [5] | [6]; [10] -25.3% | [7]

O=C(NCC1CCCO1)C(=Cc1cccc([N+](=O)[O-])c1)C(=O)NCC1CCCO1 (centres undefined)
inactive: [1] | [2] | [3] | [4]

N#Cc1cccc(-c2ccc3c(c2)[C@@H]2[C@@H](CCN2C(=O)C2CCCCC2)[C@@H](CO)N3)c1
inactive: [1] | [2] | [3] | [4] | [5] | [6]; [10] 11.5% [at 16 µM, active compounds read low] | [7] | [8]

COc1ccc2c3c(n(C)c2c1)[C@H](CO)N(C(=O)Nc1ccc(F)cc1)CC31CCN(S(=O)(=O)c2cccc(C)c2)CC1
inactive: [1] | [2] | [3] | [4] | [5] | [6]; [10] -14.5% | [7]

O=C(C[C@H]1CC[C@@H]2[C@H](COC[C@@H](O)CN2S(=O)(=O)c2cccc(Cl)c2)O1)Nc1ccc(-c2ccccc2)cc1
inactive: [1] | [2] | [3] | [4] | [5] | [6]; [10] -18.4% | [7] | [8]

COc1ccc(NC(=O)Nc2ccc3c(c2)C(=O)N([C@@H](C)CO)C[C@@H](C)[C@@H](CN(C)Cc2ccc(Cl)c(Cl)c2)OCCCC[C@@H](C)O3)cc1
inactive: [1] | [2] | [3] | [4] | [5] | [6]; [10] -14.2% | [7] | [8]

COc1ccc(S(=O)(=O)N(C)C[C@H]2OCCCC[C@@H](C)Oc3ccc(NS(=O)(=O)c4c(C)noc4C)cc3C(=O)N([C@H](C)CO)C[C@H]2C)cc1
inactive: [1] | [2] | [3] | [4] | [5] | [6]; [10] -13.5% | [7] | [8]
